# Measurements from PubChem BioAssay AID2551 (National Center for Advancing Translational Sciences (NCATS), 2010).
# About 17,000 (5.5%) of roughly 310,000 compounds were called active. Another 11% or so got no clear call; they are omitted. The call rests on the fitted dose curve; in most records, active means well fitted inhibition curve with a large enough effect; inconclusive means small, poorly fitted or top-dose-only effect, or effect the other way; inactive means no such curve, though single readings can be large or run the other way. The list comes from a sample in which actives are over-represented; it also holds similar structures and randomly drawn compounds. A call without a number means that no potency is given here.
# Biological target: Nuclear receptor ROR-gamma (Mus musculus) (UniProt P51450)
# Assay: qHTS for inhibitors of ROR gamma transcriptional activity; further: nearly all actives have a fitted effect of over 60% in size
# Settings: Drosophila S2 Gal4-RORgamma UAS-luciferase reporter, 20 h; series mostly up to 53.6 µM
# Outline: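 ROR gamma transcriptional activity was tracked as Gal4-UAS luciferase output in stably transfected Drosophila Schneider cells, with compound added 1 hr before 700 uM copper sulfate induction and a 20 hr ambient-temperature incubation.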
# Potency means the concentration at half of the fitted maximal effect.
# Nuclear receptor ROR-gamma (Mus musculus), sequence (P51450 whole entry, looked up): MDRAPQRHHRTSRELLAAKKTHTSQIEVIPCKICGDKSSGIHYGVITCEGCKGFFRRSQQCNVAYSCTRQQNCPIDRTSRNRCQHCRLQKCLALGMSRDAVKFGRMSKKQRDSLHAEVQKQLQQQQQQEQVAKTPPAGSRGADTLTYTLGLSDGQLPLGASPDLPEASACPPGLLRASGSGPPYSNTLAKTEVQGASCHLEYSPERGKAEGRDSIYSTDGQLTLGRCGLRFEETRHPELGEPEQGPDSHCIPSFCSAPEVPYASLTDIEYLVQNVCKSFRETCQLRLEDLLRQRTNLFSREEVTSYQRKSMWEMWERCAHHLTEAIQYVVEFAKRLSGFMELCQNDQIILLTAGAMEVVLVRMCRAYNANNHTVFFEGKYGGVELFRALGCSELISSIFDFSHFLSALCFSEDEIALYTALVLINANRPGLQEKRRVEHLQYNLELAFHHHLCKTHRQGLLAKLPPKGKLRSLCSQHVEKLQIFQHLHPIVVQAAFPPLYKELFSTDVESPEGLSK
row,Compound,Potency
1,c1ccc2cc3c(NCCN4CCOCC4)ccnc3cc2c1,11.2 µM (active)
2,O=C1/C(=C\c2ccsc2)NC(=S)N1c1ccccc1,7.08 µM (active)
3,O=C(NCCCc1ccccc1)C1CCC(=O)N(CCc2ccc(Cl)cc2)C1 (stereo unspecified),inactive
4,Cc1cc(Cl)ccc1OCCCC(=O)Nc1cccc(-n2cnnn2)c1,inactive
5,O=C(NCCCn1ccnc1)C1CCCN(S(=O)(=O)c2cc(Cl)ccc2Cl)C1 (stereo unspecified),inactive
6,COC(=O)c1cc(-c2cccs2)nc2ccccc12,inactive
7,Cc1ccc(Nc2nc(N)nc(CSc3nnc(C)s3)n2)cc1,inactive
8,CCOC(=O)c1c(C)[nH]c(=S)c(C#N)c1-c1ccccc1,12.6 µM (active)
9,Cc1ccc2nc(SCC(=O)NC3CCCC3)[nH]c2c1,inactive
10,Cc1cc2c(cc1S(=O)(=O)NCc1ccc(Cl)cc1)OCC(=O)N2,inactive
11,COc1ccc(N(C(=O)c2snc(C(N)=O)c2N)C(C(=O)NC2CCCC2)c2ccco2)cc1OC (stereo unspecified),inactive
12,CC1=NN(/C(=N\c2nnc(C)s2)Nc2ccccc2)[C@H](c2ccc(C)cc2)S1,8.91 µM (active)
13,CCOC(=O)c1csc(CCNC(=O)c2oc3c(Cl)cc(C)cc3c2C)n1,inactive
14,Cc1ccc(C)c(N2CCN(C(=O)CCCCn3c(=O)[nH]c4ccccc4c3=O)CC2)c1,inactive
15,CC(NC(=O)c1cc2cc(Cl)ccc2oc1=N)c1ccccc1 (stereo unspecified),inactive
16,CN(C)/N=C/c1cn(-c2ccccc2)nc1-c1cccnc1,inactive
17,COc1ccccc1-c1sc2ccccc2c1-c1ccc(C(C)=O)cc1,inactive
18,CC(=O)/C(=N\Nc1ccc(Cl)cc1Cl)Sc1cccc2cccnc12,3.16 µM (active)

row,Compound,Potency
1,C=CCn1c(COc2ccccc2C)nnc1SCC(=O)O,inactive
2,Cc1ccc(C)c(NC(=O)c2cc(-c3cc(C)cc(C)c3O)n[nH]2)c1,inactive
3,CN(CC(=O)Nc1ccccc1[N+](=O)[O-])Cc1ccc(Br)cc1,inactive
4,CC(C)(c1ccccc1)c1ccc(OCCN2CCCC2)cc1,inactive
5,COc1ccc(-c2c(C#Cc3ccccc3)c3ccccc3n2C)cc1,inactive
6,O=C(CCc1nnc2ccc(NCc3ccccc3Cl)nn12)NCC1CCN(C2CCCC2)C1 (stereo unspecified),inactive
7,C=CCn1c(-c2ccc3[nH]c(C)c(C)c3c2)n[nH]c1=S,5.62 µM (active)
8,COc1cccc(N2CCN(c3ccc4nnc(CCC(=O)N5CCN(C)CC5)n4n3)CC2)c1,inactive
9,C/C(=N\NC(=O)c1ccc(C)cc1)C1C(=O)c2ccccc2C1=O,0.891 µM (active)
10,CS(=O)(=O)c1sc(C(=O)NC(=S)Nc2ccc(OC(F)(F)F)cc2)c2c1C=CCC2,7.08 µM (active)
11,Cc1cc(-n2nc(C)cc2C)n2nc(C)c(-c3ccccc3)c2n1,inactive
12,O=C(NC(=S)Nc1ccc(S(=O)(=O)Nc2ncccn2)cc1)c1cccc(Br)c1,inactive
13,Cc1c(C(=O)NCC(c2ccco2)N2CCCC2)oc2ccc(Cl)cc12 (stereo unspecified),inactive
14,Cc1ccc(Nc2nc(-c3ccc(O)cc3O)cs2)nc1,8.91 µM (active)
15,CC(=O)NC(C)c1nc2ccccc2n1Cc1ccccc1F (stereo unspecified),inactive
16,O=C(CCC1CCCN(C(=O)c2ccc(F)c(F)c2)C1)N1CCN(c2ccccn2)CC1 (stereo unspecified),inactive
17,CCn1c2ccc(F)cc2c2nnc(SCCN3CCOCC3)nc21,inactive
18,Cc1ccc2nc(-c3ccncc3)cc(C(=O)Nc3ccncc3)c2c1,inactive
